Laboratory results reported in PubChem BioAssay (EPA / NIEHS).
The source made the active and inactive calls. Rule for the calls: active = hit-call score of the fitted dose curve at least 0.9, where 1 is the maximum; inconclusive = response in the unintended direction; inactive = score below 0.9.

Target: Androgen Receptor/SRC-1 Co-activator, AR (gene 367) (UniProt P10275)
Test: OT_AR_ARSRC1_0960: Odyssey Thera (OT) 16-hour HEK293T Protein-Complementation Assay for Androgen Receptor/SRC-1 Co-activator (AID 2283353);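 note: actives raise the signal above DMSO so potency reflects increased AR and SRC-1 complex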
Procedure: OT_AR_ARSRC1_0960 is a cell-based, single-readout assay that uses HEK293T, a human kidney cell line, with measurements taken at 16 hours after chemical dosing in a 384-well plate.OT_AR_ARSRC1_0960 is one of one assay component(s) measured or calculated from the OT_AR_ARSRC1_0960 assay. It is designed to make measurements of protein fragment complementation, a form of binding reporter, as detected with fluorescence intensity signals by Protein-fragment Complementation technology.Data from the assay component OT_AR_ARSRC1_0960 was analyzed into 1 assay endpoint. This assay endpoint, OT_AR_ARSRC1_0960, was analyzed in the positive analysis fitting direction relative to DMSO as the negative control and baseline of activity. Using a type of binding reporter, measures of receptor for gain-of-signal activity can be used to understand the binding at the pathway-level as they relate to the gene AR. Furthermore, this assay endpoint can be referred to as a primary readout, because the performed assay has only produced 1 assay endpoint. To generalize the intended target to other relatable targets, this assay endpoint is annotated to the nuclear receptor intended target family, where the subfamily is steroidal.
Protein-fragment complementation assay, or PCA, is a method for the identification and quantification of protein-protein interactions. In the PCA, the proteins of interest ("bait" and "prey") are each covalently linked to fragments of a third protein (e.g. DHFR, which acts as a "reporter"). Interaction between the bait and the prey proteins brings the fragments of the reporter protein in close proximity to allow them to form a functional reporter protein whose activity can be measured. The OT AR / SRC-1 assay assessed androgen receptor chemical interactions using a rapidly maturing, intensely fluorescent mutant of YFP known as Venus, rationally dissected into two separate fragments. […] Fusion constructs were transfected into HEK293T cells with a (Gly4Ser)2 linker between the AR/SRC-1 and YFP fragment genes to facilitate complementation when interacting proteins bring fragments into close proximity. The construct is stably expressed in HEK293T cells. […] Images were acquired on an Evotec Opera at 2 wavelengths (488 and 635nm), and the ratio of fluorescence in the nucleus relative to fluorescence in the cytoplasm (N/C Ratio) in the 488nm channel was calculated for a minimum of 400 cells per image. Both agonists and antagonists of the AR receptor induce nuclear translocation to varying degrees. […] The OT AR/SRC-1 assay was also run for 16 hours (see description for OT_AR_ARSRC1_0960).

Androgen Receptor/SRC-1 Co-activator, AR (gene 367), sequence (P10275 whole entry, looked up): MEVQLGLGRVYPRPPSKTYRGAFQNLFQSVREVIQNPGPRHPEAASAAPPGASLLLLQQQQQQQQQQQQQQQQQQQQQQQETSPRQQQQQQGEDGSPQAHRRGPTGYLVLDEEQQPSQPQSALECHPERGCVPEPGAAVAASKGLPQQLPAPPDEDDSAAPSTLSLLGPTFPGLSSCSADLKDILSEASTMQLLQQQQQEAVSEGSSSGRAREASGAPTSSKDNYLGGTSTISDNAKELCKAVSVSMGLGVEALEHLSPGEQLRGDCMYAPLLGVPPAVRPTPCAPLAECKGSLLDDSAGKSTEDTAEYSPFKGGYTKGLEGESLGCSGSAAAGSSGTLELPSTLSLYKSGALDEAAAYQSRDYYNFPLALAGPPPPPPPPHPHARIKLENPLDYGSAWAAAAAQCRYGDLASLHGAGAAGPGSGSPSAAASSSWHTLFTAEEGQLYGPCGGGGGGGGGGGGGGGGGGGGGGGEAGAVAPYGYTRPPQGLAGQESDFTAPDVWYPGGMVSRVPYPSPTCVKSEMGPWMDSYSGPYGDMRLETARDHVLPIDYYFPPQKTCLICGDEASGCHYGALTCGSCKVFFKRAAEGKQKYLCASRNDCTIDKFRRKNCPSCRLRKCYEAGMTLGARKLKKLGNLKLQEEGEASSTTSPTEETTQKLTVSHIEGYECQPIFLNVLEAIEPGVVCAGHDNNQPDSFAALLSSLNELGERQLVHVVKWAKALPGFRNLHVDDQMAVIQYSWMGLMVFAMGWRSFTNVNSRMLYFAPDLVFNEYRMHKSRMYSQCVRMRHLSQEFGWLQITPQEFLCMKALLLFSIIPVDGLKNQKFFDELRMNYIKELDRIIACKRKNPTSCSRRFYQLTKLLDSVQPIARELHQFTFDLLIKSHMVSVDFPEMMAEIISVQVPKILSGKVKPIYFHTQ

| SMILES | outcome | AC50 |
| --- | --- | --- |
| CCCCCCCCCCCCCC(=O)OC(C)C | inactive |  |
| COc1cc(O)c(C(=O)c2ccccc2)cc1S(=O)(=O)O | inactive |  |
| CN(C)Cc1cc(CN(C)C)c(O)c(CN(C)C)c1 | inactive |  |
| CCCCCC[C@@H](O)C/C=C\CCCCCCCC(=O)OCC(O)CO (some centres not stated) | inactive |  |
| CCc1cccc(C)c1N | inactive |  |
| N#Cc1ccc(C(c2ccc(C#N)cc2)n2cncn2)cc1 | inactive |  |
| Cc1c(C(=O)c2c[nH]n(C)c2=O)ccc(S(C)(=O)=O)c1C1=NOCC1 | inactive |  |
| Cc1ccc(C)c(OCCCC(C)(C)C(=O)O)c1 | inactive |  |
| CCCCC(CC)COC(=O)/C=C/c1ccc(OC)cc1 (configuration not stated) |  | 50 µM (active) |
| CC(=O)OCc1ccccc1 | inactive |  |
| O=C(O)c1ccc2c(c1)C(=O)OC2=O | inactive |  |
| CC(=O)OC1CCCCC1C(C)(C)C (configuration not stated) | inactive |  |
| Oc1ccc(-c2ccccc2)c(Cl)c1 |  | 40 µM (active) |
| COc1ccc(C(=O)c2ccccc2)c(O)c1 | inactive |  |
| C=C1C[C@H]2[C@@H]3C=C(C)C4=CC(=O)CC[C@]4(C)[C@H]3CC[C@]2(C)[C@@]1(OC(C)=O)C(C)=O |  | 6.25 µM (active) |
| CCCCCCCCCC(C)=O | inactive |  |
| CCC[Si](OC)(OC)OC | inactive |  |
